Results from PubChem BioAssay (NCI).
The panel holds about 83,000 compounds, 20% with a hit somewhere; the sample as a whole holds those more often.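 Interpretation: 100, growth as untreated; towards 0, rising growth inhibition; 0, no net growth; 0 to -100, cell death. Compounds scoring below 10 were considered active.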 Values without a mark were called inactive. The source made the active and inactive calls.

These compounds were tested on MDA-MB-468 breast (assay: NCI-60 one-dose screen, 48 h (100 = growth as untreated, 0 = no growth, -100 = all killed)). Conditions: 10 µM unless noted.
Compound `NS(=O)(=O)c1ccc(Nc2nc(Nc3ccccc3)nc(-n3nc(-c4ccccc4)cc3-c3ccccc3)n2)cc1` has a growth of 11.7%. Work on `CC1=CCc2ccccc21` yielded a growth of 115%. Work on `C=C(C)[C@@H]1CC[C@]2(C(=O)NNC(=O)c3cccnc3)CC[C@]3(C)[C@H](CC[C@@H]4[C@@]5(C)CCCNC(C)(C)[C@@H]5CC[C@]43C)[C@@H]12` yielded a growth of 79.8%. For `CC(C)CSc1nc(NN)c(C#N)c(-c2ccccc2)n1`, the growth was 98.2%. For `COc1c(C(=O)Nc2ccc(C)c(Br)c2)ccc2ccccc12`, the growth was 87.9%. Work on `Clc1ccc2sc(-c3ccccc3)nc2c1` yielded a growth of 68.9%. `CCOC(=O)c1ccc(NC2=CC(=O)C(C)=C(C)C2=O)cc1` was tested, and the growth was 13.8%. Compound `N#Cc1ncc(-c2ccc(F)c(F)c2F)c(NC2CCCCCC2)n1` has a growth of 86.1%. With `CN(C)CC1CCC(CN(C)C)C1=O` (centres undefined) the growth was 108%. `C=C(C)[C@@H]1CCC[C@]2(C(=O)O)CC[C@]3(C)[C@@H](CC[C@@H]4[C@@]5(C)C/C(=C/c6ccncc6)C(=O)C(C)(C)[C@@H]5CC[C@]43C)[C@@H]12` was tested, and the growth was 16.6%. `O=C(CN1CCN(c2cc(=O)n(-c3ccccc3)c3ccccc23)CC1)Nc1cccc(C(F)(F)F)c1` was tested, and the growth was 4.55% (active). Compound `CCn1cc(Cc2cc(C(=O)Nc3cc4cc(OC)c(OC)cc4c(C)n3)ccc2Cl)cn1` has a growth of 35.5%. Compound `COc1ccc(C(O)c2cc3c(N)c(C(=O)Nc4cccc5ccccc45)sc3nc2C)cc1` (centres undefined) has a growth of 23.7%. For `CC(=O)Oc1ccc(C2(c3ccc(OC(C)=O)cc3)C(=O)Nc3ccccc32)cc1`, the growth was 46.2%. `O=c1c2ccccc2nc(COc2ccccc2)n1/N=C/C=C/c1ccccc1` showed a growth of 89.1%. Compound `O=C(/C=C\c1ccc(O)cc1)c1ccccc1` has a growth of 97.4%. Work on `CC(C)c1ccc(/C=N/N=C(N)N)cc1` yielded a growth of 35.3%. For `CCN(CC)CCN1C(=O)c2cccc3c(-c4ccc5c(c4)ncn5C4CCCCC4)ccc(c23)C1=O`, the growth was -6.34% (active). With `C[C@]12CC[C@@H]3c4cc(OC(F)F)c(OS(N)(=O)=O)cc4CC[C@H]3[C@@H]1CC[C@@H]2OS(N)(=O)=O` the growth was 11.9%. For `C/C=C(/C)C(=O)OC1C=C(CO)C(=O)C(OC(=O)C2(C)OC2C)C1C(C)C` (centres undefined), the growth was -66.8% (active). Work on `CN1CCN(C2=C(Cl)C(=O)c3ccccc3C2=O)CC1` yielded a growth of 57%. In the case of `C#CCCCCCCC[C@@H]1OC(=O)[C@H]([C@@H](C)CC)NC(=O)[C@H]([C@@H](C)CC)NC(=O)CC(=O)[C@@H]1C`, the growth was 95.3%. In the case of `Nc1nc(N=Nc2ccc(O)cc2)cc(=O)[nH]1`, the growth was 91.5%. Work on `COc1ccc(-c2nn(-c3cccc(Cl)c3)cc2-c2c(C#N)c(=O)n3[nH]c(-c4ccccc4)nc3c2C#N)cc1` yielded a growth of 97.6%.
